Rows were chosen to be rich in hits. Some 2.3% of all compounds tested hit in one or more screens of this group.
Bim-Mcl-1: human Bim-Mcl-1 interaction inhibition; actives 0.1% (n = 190,000); Bead-based flow cytometry, Bim peptide-Mcl-1 binding; inhibition, % at 10 µM; in the data active = inhibition above about 40%;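 note: 0% = no compound tracer wells and 100% = peptide blocker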
Target sequence (Q07820 whole entry, looked up): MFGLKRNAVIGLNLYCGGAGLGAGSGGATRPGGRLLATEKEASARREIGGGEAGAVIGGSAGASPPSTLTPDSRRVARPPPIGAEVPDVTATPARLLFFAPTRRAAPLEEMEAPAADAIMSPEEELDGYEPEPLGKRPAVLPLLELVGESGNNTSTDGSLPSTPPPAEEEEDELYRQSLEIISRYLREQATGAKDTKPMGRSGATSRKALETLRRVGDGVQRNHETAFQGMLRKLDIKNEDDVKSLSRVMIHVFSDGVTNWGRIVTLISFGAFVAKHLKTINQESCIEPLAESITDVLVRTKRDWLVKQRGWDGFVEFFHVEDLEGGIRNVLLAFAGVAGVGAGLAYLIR
Mcl1-Bid inh: disrupts binding of human Mcl-1 to Bid peptide; actives 0.97% (n = 220,000); TR-FRET Mcl-1/Bid-Dy647 peptide binding, 1536-well; Q07820; inhibition, % at 21.7 µM; AID 1021;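 active = compounds that cut the binding signal by more than half at the single screening dose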;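 note: His-tagged Mcl-1 with europium anti-His antibody binding Bid BH3 peptide; 0% = Mcl-1 plus peptide wells and 100% = peptide-only wells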
GLD-1 TGE inh: GLD-1-TGE RNA interaction inhibition (C. elegans); purified GLD-1 + fluorescein TGE RNA, fluorescence polarization; actives 0.44% (n = 320,000); Q17339; inhibition, % at 5.96 µM; AID 2280;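 active = percent inhibition above a per-plate cutoff, the plate mean of test compounds plus 3 SD, cut at about 30% in these data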;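 note: 0% = DMSO wells with GLD-1 and probe and 100% = wells lacking GLD-1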
BCLXL inh: Bcl-xL (human) inhibition | GST-Bcl-xL / FITC-Bim BH3 peptide fluorescence polarization | inhibition, % at 10.9 µM | actives 0.7% (n = 320,000) | Q07817;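 active = inhibition above the mean of all tested compounds plus 3 SD, cutoff set per campaign, cut at about 30% in these data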;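 note: 0% = DMSO wells and 100% = unlabeled Bim-BH3 peptide competitor; inhibitors lower millipolarization by displacing the labeled peptide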
Target sequence (Q07817 whole entry, looked up): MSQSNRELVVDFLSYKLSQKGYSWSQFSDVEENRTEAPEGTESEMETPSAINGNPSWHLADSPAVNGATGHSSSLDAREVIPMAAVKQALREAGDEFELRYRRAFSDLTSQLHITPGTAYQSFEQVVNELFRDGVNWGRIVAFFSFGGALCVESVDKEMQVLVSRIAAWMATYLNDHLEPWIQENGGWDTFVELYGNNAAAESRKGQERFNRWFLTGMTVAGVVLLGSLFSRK
MCL1-BIM inh: disrupts human MCL1 binding to BIM-BH3 peptide; Q07820; GST-MCL1 / FITC-Bim-BH3 fluorescence polarization; inhibition, % at 10.9 µM; actives 0.68% (n = 320,000);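 active = inhibition above the mean inhibition of all tested compounds plus 3 SD, set per campaign, cut at about 40% in these data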;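 note: 0% = DMSO wells and 100% = unlabeled Bim-BH3 peptide control; higher means more loss of mP so more displacement of Bim peptide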
Mcl1 Noxa PPI: disrupts binding of human Mcl-1 to Noxa peptide; Q07820; TR-FRET Mcl-1/Noxa peptide binding, 2 h; inhibition, % at 21.7 µM; actives 1.5% (n = 220,000); AID 1022;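 active = compounds that cut the protein-peptide binding signal by more than 50% relative to plate controls in a single-dose test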;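 note: His-tagged Mcl-1 with rhodamine Noxa BH3 peptide and terbium anti-His antibody; 0% = Mcl-1 plus Noxa peptide wells and 100% = peptide-only wells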
Active calls of the source: *; nt = no result given; + = active, no number.

SMILES | Bim-Mcl-1 | Mcl1-Bid inh | GLD-1 TGE inh | BCLXL inh | MCL1-BIM inh | Mcl1 Noxa PPI
CCc1ccc(S(=O)(=O)/N=C2\C=C(Nc3ccc(O)cc3)C(=O)c3ccccc32)cc1 | nt | nt | 7 | 5 | 12 | nt
Cc1ccc(NC(=O)CCn2c(=S)oc3ccccc32)cc1 | 2 | 17 | 3 | 2 | 1 | 15
CC(NS(=O)(=O)c1ccc2c(c1)CC(=O)N2C)c1ccccc1 (centres undefined) | nt | nt | 6 | 2 | 2 | nt
O=C(OCC#CCSc1nnc(-c2ccccc2)o1)c1ccco1 | -3 | -22 | -2 | 2 | -2 | 10
CN(C)C(=O)OCc1c(-c2ccccc2)ncc2ccccc12 | nt | nt | 4 | 2 | 2 | nt
COc1ccc(CNC(=O)CCn2nc(C)c3c(C)n(-c4ccccc4)nc3c2=O)c(OC)c1 | nt | nt | 6 | 6 | 3 | nt
CCCCNC(=O)CN1CCC2(O)CCCCC2C1c1ccccc1OC (centres undefined) | -2 | -6 | 79* | 15 | 14 | 26
NS(=O)(=O)c1ccc(CNC(=O)c2ccccc2SCC(=O)N2CCCC2)cc1 | nt | nt | 4 | -2 | 6 | nt
O=C(N=c1ccn(-c2nc3ccccc3nc2NS(=O)(=O)c2ccc(Cl)cc2)cc1)c1cccs1 | nt | -118 | 15 | 48* | 44* | -97
Cc1nn(-c2ccc(N3CCCCC3)nn2)c(C)c1CCC(=O)Nc1cc(F)ccc1F | nt | nt | 4 | 0 | 1 | nt
O=C(NC1CCCCCCC1)c1ccc2c(c1)OCO2 | 1 | -19 | -2 | 5 | 6 | -10
N#CCSc1ccccc1NC(=O)COc1ccc(-c2nnco2)cc1 | nt | nt | -24 | 1 | -20 | nt
C=CCOC(=O)/C(=C/c1ccco1)NC(=O)/C=C/c1ccccc1 | nt | 89* | 2 | -1 | 7 | -20
COc1cccc(NS(=O)(=O)c2ccc3[nH]cc(C(=O)N(C)Cc4ccco4)c(=O)c3c2)c1 | 0 | 58* | 1 | 10 | 7 | 10
[S-]C(=Nc1ccc(Cl)cc1)N[n+]1ccccc1 | 0 | -75 | 5 | 7 | 5 | 15
CCN1/C(=C/c2ccc3cc(C)ccc3[n+]2C)Sc2ccc3sccc3c21 | 38 | -28 | nt | nt | nt | 60*
Cc1ccc(Cl)cc1Nc1nc(-c2sc(NC(=O)c3cccc(Cl)c3)nc2C)cs1 | -3 | 61* | 1 | -3 | -11 | 40
Cc1cccc(NC(=O)NNC(=O)c2cc3occc3[nH]2)c1C | nt | nt | 6 | 5 | 7 | nt
CCc1nc2ccc(C(=O)NCCc3ccc(OC)c(OC)c3)cc2nc1CC | nt | nt | 4 | 3 | 1 | nt
COc1ccc(NC(=O)CSc2ncnc3c2sc2ccccc23)c(OC)c1 | 1 | 16 | 0 | 0 | 2 | 79*
Cc1cc2nc(-c3ccc(NC(=O)C(C)C)cc3)oc2cc1C | -1 | 73* | -3 | 3 | 2 | 6
C/C(=N\Nc1ccc(C(=O)c2c(C)cc3ccccn23)cc1[N+](=O)[O-])c1ccc(O)cc1 | nt | -23 | -1 | 0 | 9 | -18
CCOC(=O)c1c(CSc2ccsc2)n(C)c2cc(Br)c(O)c(CN(C)C)c12 | nt | -124 | 15 | 12 | 13 | 60*
Cn1ncc(S(=O)(=O)Cc2ccccc2)c(Cl)c1=O | nt | -5 | 6 | 6 | 24 | 68*
COc1ccc(Cn2c(=O)[nH]c3cc(C(=O)NCc4ccc5c(c4)OCO5)ccc3c2=O)cc1 | 2 | 56* | 16 | -8 | -4 | 9
SMILES | Bim-Mcl-1 | Mcl1-Bid inh | GLD-1 TGE inh | BCLXL inh | MCL1-BIM inh | Mcl1 Noxa PPI
COc1ccc(-c2nn(-c3ccccc3)cc2/C=N/Nc2ccc(S(N)(=O)=O)cc2[N+](=O)[O-])cc1OC | 0 | -57 | -4 | 7 | -6 | 51*
O=C(CSc1ccc2nnc(-c3ccc(F)cc3)n2n1)NCc1ccco1 | -7 | -17 | 1 | 5 | 11 | 62*
COCC(=O)Nc1ncc(S(=O)(=O)c2ccc([N+](=O)[O-])cc2)s1 | -1 | 68* | 2 | 8 | 5 | 0
CCOc1ccccc1CNc1ccc(O)cc1 | 7 | -26 | nt | nt | nt | 72*
COc1cc(NS(=O)(=O)c2ccc(NC(=S)NC(=O)c3ccco3)cc2)nc(OC)n1 | nt | -91 | 3 | 12 | 13 | 14
OCCCc1nc2n(n1)C(c1cccs1)C=C(c1ccc(Br)cc1)N2 (centres undefined) | 2 | -5 | 163* | 189* | + | 10
CC(C)Oc1ccc(S(=O)(=O)N2CCOCC2)cc1NC(=O)CN1C(=O)NC2(CCCC2)C1=O | nt | nt | 0 | -3 | -10 | nt
CCOC(=O)c1ccc(S(=O)(=O)N2CCNCC2)cc1 | -7 | 54* | 4 | 8 | 8 | 11
CC1=NOC(=O)/C1=C\c1ccc(-c2ccc(Cl)cc2Cl)o1 | -4 | 88* | nt | nt | nt | 87*
Cn1c(=O)c2[nH]c(-c3ccccc3O)nc2n(C)c1=O | 3 | -21 | -9 | 14 | 18 | 59*
COc1cccc(NC(=O)CCC2CCN(Cc3nccs3)CC2)c1 | nt | nt | -1 | 2 | -1 | nt
O=C(CCC1CCCN(C(=O)CCC(F)(F)F)C1)NCc1ccc(F)c(F)c1 (centres undefined) | -1 | 12 | -7 | 1 | -1 | 53*
CCN(CC)c1ccc(NS(=O)(=O)c2ccc(-c3ccc(=O)[nH]n3)o2)c(C)c1 | nt | nt | 4 | 32* | 32 | nt
Nc1nc(=S)c2ncn([C@@H]3O[C@H](CO)[C@@H](O)[C@H]3O)c2[nH]1 | nt | nt | 4 | 7 | 5 | nt
C#CCOCCOCCOCCNc1nc(N2CCN(C(=O)[C@H](CCCCN)n3cc([C@@H](N)CO)nn3)CC2)nc(N2CCN(C(=O)[C@H](Cc3cc4ccccc4[nH]3)n3cc([C@@H](N)Cc4ccc(O)cc4)nn3)CC2)n1 | -3 | 43 | -7 | 6 | 10 | 35
CCOC(=O)c1c(/N=C/c2ccc(O)cc2O)sc2c1CCC2 | -7 | -27 | 33* | 8 | 5 | 13
OCCCNC(=S)Nc1ccc2nc(-c3ccccn3)c(-c3ccccn3)nc2c1 | 2 | -54 | 30 | 46* | 43* | 13
CC(=O)C1=C(C)NC(SCC(=O)c2ccc(F)cc2)=C(C#N)C1CC(C)C (centres undefined) | -9 | -16 | 5 | 10 | 8 | 52*
CCCc1nc2ccccc2c(C(=O)O)c1CC | -2 | -7 | 7 | 6 | -4 | 8
O=C(NCCOc1ccccc1)C1Nc2ccc(OC(F)(F)F)cc2C2C=CCC12 (centres undefined) | nt | nt | 0 | -3 | 7 | nt
Cc1ccc(C(=O)ONc2ccc(N=NC(=O)c3ccccc3O)cc2)cc1 | 3 | 102* | 10 | 5 | 8 | 81*
CCN(CC)CC(=O)NC12CC3CC(CC(C3)C1)C2 | 0 | 63* | -2 | 1 | -4 | 37
CN=C1S/C(=C\c2ccc(O)c(OC)c2)C(=O)N1C | nt | nt | -23 | -12 | -16 | nt
C=CSc1sc(Cl)c(N(CC)CC)c1[N+](=O)[O-] | -1 | -55 | -1 | 9 | 26 | 52*
Cc1csc(CCc2nc(C)cs2)n1 | -5 | 100* | 8 | 8 | 7 | -10

From PubChem BioAssay
